# Compounds with a hit are over-represented: about 1.6% of the library has one in this group of screens.
# GC-A act: GC-A stimulated cGMP production enhancers – HEK293 GC-A cells, cGMP TR-FRET, EC30 ANP, primary screen; activation, % at 10 µM; 0.14% of 370,000 active; 0% at EC30 ANP, 100% saturating ANP; Atrial natriuretic peptide receptor 1 (Homo sapiens), P16066; in the data active = activation above about 40%
# V-ATPase pH: regulators of yeast V-ATPase proton pumping, primary screen, pHLuorin cytosolic pH fluorescence | S. cerevisiae | response, % at 10 µM | 0.37% of 350,000 active; in the data active = response mostly above about 7.3%, no sharp cut-off; inactive = mostly below about 5.4%; also: actives read high
# NR1D1 modulator: modulators of Rev-erb alpha DNA binding, primary screen, biochemical, FITC-DNA, fluorescence polarization, uHTS | activity, % at 10 µM | Nuclear receptor subfamily 1 group D member 1 (Homo sapiens), P20393 | Rev-erbα–FITC-DNA binding, 90 min | 0.79% of 370,000 active;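 active = activity above about 14%, limit read from the data; passing the limit was not always enough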;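 also: 0% = DMSO wells with 35 nM protein and 100% = DMSO wells with 750 nM protein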
# NPR2 activator: human GC-B receptor activators, primary screen, HEK293 GC-B cells, cGMP TR-FRET, EC30 CNP. activation, % at 10 µM. 0.11% of 370,000 active. 0% at EC30 CNP, 100% saturating CNP. Atrial natriuretic peptide receptor 2 (Homo sapiens), P20594. AID 1920062, 2024;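 active = activation at 10 µM reaching about 35% in either raw or pattern-adjusted values, limit read from the data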
# PG9 Ab binder: binders of HIV-1 gp120 antibody PG9, primary screen, biochemical, TR-FRET | TR-FRET gp120-PG9 antibody binding | inhibition, % at 6.7 µM | 0.43% of 360,000 active | AID 624416, 2012; in the data active = inhibition above about 8.5%
# PG9 bind confirm: binders of anti-gp120 antibody PG9, confirmation, biochemical, TR-FRET; 90% of 1,500 active; shares compounds with PG9 Ab binder; TR-FRET PG9 antibody binding; inhibition, % at 6.7 µM; in the data active = inhibition above about 9%
# PGV04 Ab binding: binders of control antibody PGV04, counter-screen for PG9 antibody binder project, biochemical, TR-FRET, distinct HIV envelope site. shares compounds with PG9 Ab binder. TR-FRET PGV04 antibody-gp120 binding. inhibition, % at 6.7 µM. 95% of 1,500 active. AID 651604, 2012; in the data active = inhibition above about 9.5%
# Starred values were filed as active, the others as inactive; · = no result given.
SMILES,GC-A act,V-ATPase pH,NR1D1 modulator,NPR2 activator,PG9 Ab binder,PG9 bind confirm,PGV04 Ab binding
COc1ccccc1-c1nc(SCC(=O)NCc2ccco2)c2c(=O)n(C)c(=O)n(C)c2n1,6.9,3.4,1.9,2.7,27.7*,25.9*,30.4*
COc1cccc(Cn2cc(COC(=O)N3CCCC3)nn2)c1,2.6,·,-3.1,-1.4,·,·,·
COc1ccccc1CN(C)C(=O)C1CCCN(c2nc3ccccc3o2)C1 (stereo unspecified),-0.1,·,4.9,-8.3,·,·,·
CCn1cc(C(=O)N2CCN(Cc3ccc(C)cc3)CC2)c(=O)c2ccc(C)nc21,-3.1,·,-4.4,-5.7,·,·,·
COc1ccc(-n2nc(C(=O)NCC(=O)N3CCN(c4ccccc4F)CC3)c3ccccc3c2=O)cc1OC,-4.1,8.7,-4.9,6.9,1.4,·,·
COc1ccccc1C1C(C(=O)c2cc3ccccc3o2)=C(O)C(=O)N1c1cc(C)on1 (stereo unspecified),7.8,-4.9,-4.5,-9.4,10.5*,18.4*,32.1*
COc1ccc(CC(=O)Nc2ccc(N3CCN(c4ccc(OC)cc4)CC3)c(C#N)c2)cc1,-4.8,-4.3,8.2,3.4,9.1*,17.5*,24.0*
O=C(O)C1CCN(c2nc(-c3ccccc3)c3cc(Br)ccc3n2)CC1,12.2,0.4,0.8,5.3,15.1*,17.1*,36.5*
CCOc1cc(C2C(C#N)=C(N)SC(N)=C2C#N)ccc1OCCN1CCOCC1,3.2,-3.6,4.6,2.3,13.1*,14.9*,20.9*
Cc1nnc(C)n1N=Cc1ccc(O)cc1O,4.1,·,-7.1,-4.6,·,·,·
COc1ccc(Cn2cc(COC(=O)NCC(C)C)nn2)cc1,-0.6,·,0.2,5.4,·,·,·
Cc1ccc(-c2nc3cccnc3s2)cc1NS(C)(=O)=O,0.3,-1.1,0.3,-1.9,9.2*,29.3*,34.2*
CC1(C)Cc2nc3oc4c(=S)nc[nH]c4c3cc2CO1,3.2,0.2,0.8,-2.1,18.7*,10.9*,11.9*
Cc1ccc(OCc2nnc(NC(=O)c3cccnc3)s2)cc1,2.8,-6.5,1.5,-3.8,2.6,·,·
Cc1ccc(C(=O)Nc2nnc(COc3ccccc3)s2)cc1,-2.4,0.3,6.0,-2.3,25.4*,33.5*,39.1*
CCC(=O)c1cn(CC(=O)Nc2ccc(C)cc2)c2ccccc12,-2.2,0.5,15.8,0.2,11.4*,12.9*,17.5*
Cc1cc(N=Cc2c(O)ccc3cc(Br)ccc23)no1,6.5,3.0,1.3,3.3,9.1*,7.2,10.4*
O=C(Nc1nc(-c2ccccc2)nc2ccccc12)c1ccc(F)cc1,-0.5,-2.6,1.9,-1.9,11.0*,15.8*,27.1*
N=c1oc2ccccc2cc1-c1nc(-c2ccc(Cl)cc2)cs1,-1.7,-4.8,0.8,1.8,10.4*,8.8*,13.1*
CC/C(O)=C(/C#N)c1nnc2n1CCCCC2,1.7,4.8,-2.8,3.0,-2.8,·,·
O=C(NCc1ccccn1)C1CCN(S(=O)(=O)N2CCCCC2)CC1,4.1,-0.2,-4.2,1.3,8.6*,8.2,10.6*
Cc1ccc(NC(=O)Cn2nc(C)cc2C)cc1,1.2,0.6,6.7,0.2,0.7,·,·
CC(=O)Nc1ccc(C(=O)Nc2nnc(CCc3ccccc3)s2)cc1,-2.7,-0.8,12.5,-0.7,24.7*,15.2*,24.1*
CCCCc1nc2sc3c(=O)[nH]cnc3c2c2c1CCCC2,-0.8,0.2,12.1,-1.2,3.8,·,·
CN(Cc1ccccc1F)C(=O)C1CCC(CNS(=O)(=O)c2cccc3cccnc23)CC1 (stereo unspecified),1.8,·,5.6,10.0,·,·,·
SMILES,GC-A act,V-ATPase pH,NR1D1 modulator,NPR2 activator,PG9 Ab binder,PG9 bind confirm,PGV04 Ab binding
COc1ccc(-c2nc3c(C)cc(Br)cn3c2CC2CCCCC2)cc1OC,8.2,·,3.3,8.2,13.7*,22.4*,27.4*
O=C(Nc1cccnc1)c1sc2cccc(F)c2c1Cl,-4.0,-4.0,3.5,-7.7,0.2,·,·
COc1ccc(/C(C)=N\NC(=O)c2ccco2)cc1,2.0,·,-4.3,-2.8,·,·,·
CCOc1ccc(-c2nnn(CC(=O)Nc3cc(OC)ccc3OC)n2)cc1OCC,-1.0,-2.6,0.4,2.0,-1.9,·,·
CC(C)(C)OC(=O)n1cc(-c2ccccc2)c2c(-c3ccccc3)c(O)ccc21,2.9,·,5.9,-1.6,·,·,·
CCC(C)(C)NC(=S)Nc1ccc(-c2nc3ccc(C)cc3s2)cc1,7.1,-0.1,-5.1,-11.7,11.3*,10.2*,23.5*
CC1CCC2(CC1)CCN(CCCOC(=O)NCc1ccc(Cl)cc1)C2=O (stereo unspecified),-1.7,·,4.8,-4.8,·,·,·
CC(=O)Nc1ccc(-c2csc(NC(=O)CN3C(=O)NC4(CCCC4)C3=O)n2)cc1,2.1,-2.1,-1.2,-5.0,-2.4,·,·
COc1ccccc1CNC(=O)C[C@H]1CC[C@H]2[C@@H](COc3ccc(NC(=O)Nc4ccccc4)cc3C(=O)N2C)O1,1.3,·,0.3,10.8,·,·,·
COc1ccc(-c2nc3c(C)cc(Br)cn3c2CC(C)(C)C)cc1OC,1.6,·,-2.8,1.0,22.2*,25.3*,39.6*
CC(=O)Nc1cccc(NC(=O)CSc2nc(C)c(C)c(C)c2C#N)c1,4.0,-0.8,-6.4,8.0,0.8,·,·
CC(=O)c1ccc(N2CCN(C(=S)Nc3cc(C)ccc3C)CC2)cc1,1.8,0.4,7.6,2.4,12.4*,8.8*,14.6*
COc1ccc(CNC(=O)COC(=O)CCOc2ccccc2)cc1,0.5,0.6,-2.7,3.2,-0.6,·,·
CCOC(=O)c1ccccc1NC(=O)Cn1cnc2c(cnn2-c2ccccc2)c1=O,5.5,2.2,7.7,-5.0,0.6,·,·
COC(=O)c1[nH]c2c(c1C)C(=O)CC(c1ccc(OC)c(OC)c1)C2 (stereo unspecified),-1.1,0.3,0.8,-1.5,-1.7,·,·
COC(=O)c1cc2ccsc2n1CC(=O)Nc1cc(C)cc(C)c1,-17.9,-4.3,15.5,-7.6,33.1*,38.4*,47.8*
O=C(COc1ccccc1)Nc1ccc(-c2nnc(-c3ccco3)o2)cc1,0.6,-0.6,6.3,4.0,70.2*,54.5*,72.2*

# High-throughput results as filed in PubChem BioAssay.
